Here are results for 86 sequences from article PMC10668032, “Altered binding affinity of SIX1-Q177R correlates with enhanced WNT5A and WNT pathway effector expression in Wilms tumor”.

In all, about 33,000 sequences were measured (“e-score”: median about -0.05, highest 2% from about 0.38 on). For the sample, the highest values were picked, then their nearest neighbours and some sequences at random.

The target in the assay is T1, SIX1-Q177R homeodomain (human, UniProt Q15475 108-198, Q177R).
T1 sequence: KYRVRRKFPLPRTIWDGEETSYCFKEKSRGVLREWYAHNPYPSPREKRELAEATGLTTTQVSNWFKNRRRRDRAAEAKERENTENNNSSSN
The experiment in a line: universal protein binding microarray; Universal all-10-mer PBM (8x60K, AMADID 030236), 300 nM GST-tagged protein, Alexa Fluor 488 anti-GST; buffer, salt, pH and temperature not stated (as in Berger); high values mean tight binding. Particulars: protein: ivt; tags: N-terminal GST; dsDNA, one strand shown. The method in brief: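 GST-tagged homeodomains were made by in vitro transcription/translation and quantified by anti-GST western blot against a recombinant GST standard curve. They were applied in duplicate at 300 nM final concentration to universal 'all 10-mer' protein binding microarrays (8×60K format). Binding was quantified as 8-mer E-scores with the Universal PBM Analysis Suite.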
Turning to CTCGGCAC, the binding signal amounted to 0.194 ± 0.0445 E-score.
As for CCGAACCC, the binding signal was determined as 0.186 ± 0.0116 E-score.
Under CGGATCAG stands 0.174 ± 0.00822 E-score.
The same measure for AGAGTAAC: 0.163 ± 0.0176 E-score; for ACCAGGTA: 0.241 ± 0.0242 E-score; for CACACGTC: 0.221 ± 0.00539 E-score.
Under AATGATCC stands 0.17 ± 0.0375 E-score; under CCCCTAAG, 0.172 ± 0.0119 E-score.
ACTGTGTC: the binding signal worked out at 0.155 ± 0.074 E-score.
The same measure for ACTAGCAC: 0.194 ± 0.00984 E-score; for CACGCTGC: 0.293 ± 0.00561 E-score; for AGTATCAT: 0.259 ± 0.0404 E-score.
Under ACGGGTGC stands 0.237 ± 0.00406 E-score.
As for CACCGTTC, the binding signal was determined as 0.3236 ± 0.00306 E-score.
Under CCGTTGAC stands 0.16 ± 0.0161 E-score; under GCACGACA, 0.2099 ± 0.000516 E-score; under AGACACGG, 0.377 ± 0.019 E-score.
Under AGTGTCAC stands 0.45 ± 0.00611 E-score; under CAATACCC, 0.218 ± 0.00416 E-score; under CCTGTGAC, 0.194 ± 0.0117 E-score.
The same measure for ACTCGGTG: 0.368 ± 0.00838 E-score; for ACACGGCC: 0.3824 ± 0.0024 E-score; for CAAGTACA: 0.207 ± 0.0357 E-score.
Consider ACCCGATC, for which the binding signal was 0.253 ± 0.057 E-score.
Under CAGGAACA stands 0.259 ± 0.00612 E-score; under CGGAGTTA, 0.253 ± 0.0116 E-score; under ACTGACAA, 0.153 ± 0.0151 E-score.
Turning to CAAACTAG, the binding signal was determined as 0.152 ± 0.0273 E-score.
Regarding ACCCGGGT, the binding signal was determined as 0.377 ± 0.0131 E-score.
With CAGGATAC, the binding signal was found to be 0.168 ± 0.0209 E-score.
Under CGTAACAC stands 0.4096 ± 0.00185 E-score; under ACCTATAA, 0.177 ± 0.008 E-score; under ACCCTGTA, 0.153 ± 0.0186 E-score.
Turning to ATCAGGTG, the binding signal was 0.224 ± 0.00902 E-score.
In the case of CGACCCCC, the binding signal worked out at 0.256 ± 0.0448 E-score.
The same measure for ACACACCC: 0.39 ± 0.0201 E-score; for ATACTCTC: 0.158 ± 0.0315 E-score.
Under ACCCCTCG stands 0.3069 ± 0.00276 E-score; under GGCGGATA, 0.22 ± 0.0151 E-score.
The same measure for TGGAGTAA: 0.233 ± 0.068 E-score; for AATGGTGT: 0.4746 ± 0.00144 E-score; for GGTGTTGA: 0.4626 ± 0.00453 E-score.
Take CGATAACA: the binding signal worked out at 0.232 ± 0.018 E-score.
The same measure for CACCGGAG: 0.328 ± 0.00104 E-score; for ACACCTCT: 0.467 ± 0.0079 E-score; for CAGGTGTC: 0.474 ± 0.0095 E-score.
Under GACCCCTA stands 0.203 ± 0.0141 E-score; under GGAGTAGA, 0.2198 ± 0.000615 E-score.
As to AGTGTCCG, the binding signal came out at 0.365 ± 0.00508 E-score.
Take CACTCAAG: the binding signal was 0.264 ± 0.00106 E-score.
Turning to CACTAGCA, the binding signal was 0.163 ± 0.00431 E-score.
Under CGCTTACA stands 0.196 ± 0.0288 E-score; under ACGCCACT, 0.159 ± 0.00951 E-score.
The same measure for CGTATCCA: 0.159 ± 0.0161 E-score; for GAATAACA: 0.151 ± 0.00831 E-score.
Turning to GGACACAC, the binding signal came to 0.382 ± 0.0328 E-score.
Under CACCATCA stands 0.231 ± 0.0313 E-score.
The same measure for ACCCCTCA: 0.289 ± 0.021 E-score.
The same measure for ACACGTCA: 0.323 ± 0.0149 E-score; for CACTCTGA: 0.239 ± 0.0406 E-score.
As for ACGTGTAG, the binding signal turned out to be 0.347 ± 0.0241 E-score.
The same measure for CGGATCCC: 0.235 ± 0.023 E-score; for CGGGCACA: 0.1994 ± 0.000764 E-score; for AAACGTGT: 0.303 ± 0.054 E-score.
Under ACACTGAA stands 0.349 ± 0.00868 E-score.
Under GACGCCGA stands 0.174 ± 0.0331 E-score.
In the case of CGTGATCC, the binding signal worked out at 0.195 ± 0.0306 E-score.
Under GCACCGCC stands 0.265 ± 0.00467 E-score; under GCACACGC, 0.256 ± 0.0166 E-score.
The same measure for ATACACCG: 0.472 ± 0.00491 E-score; for GCGTGTAA: 0.441 ± 0.0209 E-score; for AAGTGTTA: 0.393 ± 0.0449 E-score.
The same measure for CACCGATG: 0.32 ± 0.0273 E-score; for GTGTCCGA: 0.413 ± 0.0127 E-score.
Turning to CTCGAGTA, the binding signal was found to be 0.164 ± 0.00196 E-score.
The same measure for ACCGACAC: 0.425 ± 0.0144 E-score; for CACCTCTG: 0.2874 ± 0.00224 E-score.
The same measure for CTTGTGTA: 0.154 ± 0.0563 E-score; for CATAACAC: 0.426 ± 0.00624 E-score.
For ACCCCAGG, the binding signal worked out at 0.249 ± 0.0168 E-score.
The same measure for GAGTGTCA: 0.45 ± 0.0122 E-score; for ACACCGAA: 0.4689 ± 0.000997 E-score.
Under ACACACGG stands 0.301 ± 0.0255 E-score; under ATTTGACA, 0.216 ± 0.00896 E-score.
Under TGTACACA stands 0.353 ± 0.00919 E-score; under CGGGTCGC, 0.189 ± 0.0605 E-score.
